According to PubChem BioAssay (NCI):
This is part of a sample that, as a whole, favours compounds with a hit. Of some 79,000 tested, about 15% had one in any assay. A number with no mark means an inactive call. Calls of active or inactive are those of the source. Cut-off read from the data, not from the text of the source: active = growth inhibition above about 70%; inactive = the rest.

Assay: NCI Yeast Anticancer Drug Screen. Data for the mlh1 strain (AID 171);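 note: 0% = growth of vehicle-treated control cultures of the same strain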
Settings: S. cerevisiae mlh1 strain growth inhibition, hits give high values
Experimental: Growth inhibition of yeast strains with defined genetic alterations is measured as a screen for potential anti-cancer activity. Selected strains with alterations in DNA damage repair or cell cycle control were exposed to compounds and growth inhibition was measured relative to vehicle treated controls. The strain used in this assay is mlh1

Row | SMILES | growth inhibition (at 1.2 µM) [%] | growth inhibition (at 3.7 µM) | growth inhibition (at 11.0 µM) | growth inhibition (at 33.0 µM) | growth inhibition (at 100.0 µM)
1 | CC(C)(CN1CCCCC1)C(=O)CC(SCCS(=O)(=O)O)c1ccccc1 (stereo not given) | 0 | 2% | 3% | 6% | 13%
2 | CN(C)CCNCCCNc1c2ccccc2nc2cccc([N+](=O)[O-])c12 | 5 | 18% | 25% | 46% | 74% (active)
3 | O=C(Nn1c(-c2ccccc2)nc2ccccc2c1=O)c1ccc(CS)cc1 | 9 | 7% | 10% | 53% | 98% (active)
4 | COc1cc(C2C3=C(COC3=O)Oc3cc4c(cc32)OCO4)cc(OC)c1O (stereo not given) | 3 | 0% | 8% | 10% | 10%
5 | O=C(O)C1CCCCC1c1c2ccc(=O)cc-2oc2cc(O)ccc12 (stereo not given) | -26 | -21% | -16% | -1% | 86% (active)
6 | O=[N+]([O-])c1cc[n+]([O-])c(Cl)c1 | -11 | 16% | 30% | 98% (active) | 99% (active)
7 | CC(=O)N1C=Cc2c(c(C)c3c([nH]c4ccccc43)c2C)C1 | 31 | 71% (active) | 90% (active) | 96% (active) | 95% (active)
8 | CN(C)CCNc1ccc2ncn3c4ccc(O)cc4c(=O)c1c23 | -23 | -21% | -15% | -4% | -8%
